The list is not random: actives were taken first. Their share in the collection is about 18%.
TDP1 block: inhibitors of human tyrosyl-DNA phosphodiesterase TDP1; Q9NUW8; recombinant TDP1, AlphaScreen DNA substrate cleavage; Potency, µM (top dose mostly 130 µM), for the others: at the top dose activity change, negative = inhibition, actives largely listed as inhibitors; hit rate 0.28% among 350,000; AID 485290; also: potency is read from the fitted curve at half-maximal effect; % is scaled to controls: 0 for no effect and ±100 for the full control effect; nearly all actives have a fitted effect of over 40% in size
Target sequence (Q9NUW8 whole entry, looked up): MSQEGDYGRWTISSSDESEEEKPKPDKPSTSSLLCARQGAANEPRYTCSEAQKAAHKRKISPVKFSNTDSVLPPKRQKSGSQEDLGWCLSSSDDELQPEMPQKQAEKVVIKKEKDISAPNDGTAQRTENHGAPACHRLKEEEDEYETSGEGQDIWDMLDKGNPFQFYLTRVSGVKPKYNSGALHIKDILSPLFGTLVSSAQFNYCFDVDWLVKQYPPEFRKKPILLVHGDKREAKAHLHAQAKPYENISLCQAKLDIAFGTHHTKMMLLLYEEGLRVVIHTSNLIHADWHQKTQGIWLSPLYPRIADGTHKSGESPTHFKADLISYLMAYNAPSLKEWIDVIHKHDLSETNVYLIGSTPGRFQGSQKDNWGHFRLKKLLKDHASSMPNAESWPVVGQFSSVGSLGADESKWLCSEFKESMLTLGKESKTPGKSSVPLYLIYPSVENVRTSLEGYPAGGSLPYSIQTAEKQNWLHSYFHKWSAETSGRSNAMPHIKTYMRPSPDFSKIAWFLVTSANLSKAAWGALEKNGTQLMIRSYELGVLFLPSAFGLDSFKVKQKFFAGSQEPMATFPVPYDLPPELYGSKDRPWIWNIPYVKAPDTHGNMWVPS
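Signal: AlphaScreen proximity between streptavidin donor and anti-FITC acceptor beads on intact substrate. Reaction: Tdp1 1 nM, substrate 15 nM final, 5 min RT after 15 min compound preincubation.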
TDP1 cell CPT: growth inhibition of DT40 Tdp1-/-;hTDP1 cells with camptothecin (screen for TDP1 inhibitors) | chicken DT40 Tdp1-/-;hTDP1 cells + 20 nM CPT, ATP luminescence, 48 h | Potency, µM (series often up to 46.2 µM), for inactives: at the top dose activity change, negative = growth inhibition, usual class: inhibitors | hit rate 12% among 420,000 | AID 686979; also: potency is read from the fitted curve at half-maximal effect; % is scaled to controls: 0 for no effect and ±100 for the full control effect; nearly all actives have a fitted effect of over 55% in size
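Cell growth measured by CellTiter-Glo luminescence after a minimum 48 h, 37 C compound exposure with 20 nM CPT in Tdp1-knockout DT40 cells stably expressing hTDP1, seeded 400/well; qHTS titration format.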
IL-1B inflam inh: inflammasome signaling inhibition, IL-1 beta readout. THP-1 LPS/ATP IL-1B secretion, AlphaLISA, 16 h; stronger effect = lower value. hit rate 4.7% among 360,000. activity change, % at 57.5 µM. AID 743279; in the data active = activity change below about -50%; inconclusive = mostly about -30% to -49%; also: % is scaled to controls: 0 for no effect and ±100 for the full control effect
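THP-1 cells pretreated 1 hr with compounds (up to 57.5 uM final), then stimulated with LPS (250 ng/mL final) plus ATP (1.25 mM final); secreted IL-1B measured by AlphaLISA after 16 hr, decreased signal indicating inhibition.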
TGFb inhibitor: TGF-b pathway inhibition | HepG2 CAGA-GFP TGF-b/SMAD3 reporter, GFP fluorescence, 18 h; TGF-beta stimulated, 500 pg/mL final | Potency, µM (top dose mostly 46.1 µM), inactives show at the top dose activity, negative = inhibition, most hits filed as inhibitors | hit rate 1.2% among 410,000 | AID 588855; also: potency is read from the fitted curve at half-maximal effect; % is scaled to controls: 0 for no effect and ±100 for the full control effect; nearly all actives have a fitted effect of over 65% in size
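Cell-based qHTS in HEPG2 carrying a CAGA-GFP Smad reporter; compounds added before 500 pg/mL final TGF-beta, 18 h incubation at 37 degrees C, GFP fluorescence quantified per cell by imaging cytometry.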
DT40 TDP1 no CPT: qHTS for Inhibitors of human tyrosyl-DNA phosphodiesterase 1 (TDP1): qHTS in cells in absence of CPT | DT40 Tdp1-/- hTDP1 cells, no CPT, ATP luminescence, 48 h | Potency, µM (series often up to 46.2 µM), without a hit: at the highest dose activity change, negative = growth inhibition, usual class: inhibitors | hit rate 15% among 420,000 | AID 686978, 2013; also: potency is read from the fitted curve at half-maximal effect; % is scaled to controls: 0 for no effect and ±100 for the full control effect; nearly all actives have a fitted effect of over 55% in size
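Camptothecin absent (DMSO only). Human TDP1-complemented DT40 knockout cells, 400 cells/well, 37 °C for minimum 48 hr; ATP measured via CellTiter-Glo, 30 min dark incubation, luminescence.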
HepG2 viability: HepG2 cytotoxicity, counter-screen for TGF-b inhibitors. HepG2 CAGA-GFP viability, ATP luminescence, 18 h. Potency, µM (doses to about 46.1 µM), for the others: at the top dose activity change, negative = cytotoxicity, most hits filed as cytotoxic. hit rate 0.76% among 410,000; also: potency is read from the fitted curve at half-maximal effect
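CellTiter-Glo luminescence gave cytotoxicity after 18 hours at 37 degrees C. The cells were HepG2 CAGA-GFP in 1% FBS DMEM, stimulated with 500 pg/mL TGF-beta after compound addition. %Activity was normalised to no-cell wells (complete cell-killing) and DMSO (no toxicity), and curves were fitted and classified.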
* marks the source's active call; other numbers are inactive results; u = inconclusive; x = not tested or not shown; ! = not confirmed by another sample; [ ] = dose if it differs, or a comment. Unless noted, calls follow the shape of the dose curve; as a rule, active = well fitted curve in the direction sought with a large enough effect; inconclusive = small, poorly fitted or top-dose-only effect, or another doubt; inactive = no such curve, though single readings can be large; an effect the other way counts as inactive or inconclusive.

SMILES | TDP1 block | TDP1 cell CPT | IL-1B inflam inh | TGFb inhibitor | DT40 TDP1 no CPT | HepG2 viability
O=C(CSc1nnc(COc2ccc(Br)cc2)o1)NC1CCCCC1 | x | 6% | 11 | -1% | -3% | 5%
CCCN(CC(=O)Nc1ccccc1C)C(=O)COc1ccc2c(c1)CCC2 | 1% | 4% | 3 | 3% | u | -5%
CCOC(=O)c1c(-c2ccco2)csc1NC(=O)COC(=O)c1cnc(C)cn1 | x | -6% | -1 | 0% | -9% | -4%
CCCCCCCCNCCS(=O)(=O)NCCCCCCCC | x | u | 0 | 9% | 16µM* | -35%
CCC1=NN(C(=O)c2ccccc2O)C(O)(c2ccccc2)C1 (configuration not stated) | 5% | 13µM* | 107 | 13µM* | 12µM* | 14µM*
Cc1ccccc1C(=O)N1CCN(c2ccc(NC(=O)Cc3ccccc3)cc2)CC1 | 3% | u | 0 | 10% | u | -29%
CCOc1ccccc1NC(=O)N1CCC(NC(=O)c2ccccc2C)CC1 | 0% | -1% | 17 | 2% | 3% | 0%
CC(=O)N1C(=O)C2(C(C#N)=C(N)Oc3n[nH]c(-c4ccccn4)c32)c2ccccc21 (configuration not stated) | 8% | u | 5 | -2% | 18µM* | 5%
COc1ccc(N2CCN(S(=O)(=O)c3cc4c(cc3C)NC(=O)CO4)CC2)cc1 | x | -15% | 15 | -3% | -17% | 4%
NC(Cc1ccc(Cl)cc1)C(=O)O (configuration not stated) | 7%[56.1 µM] | 12% | x | x | 2% | x
O=c1[nH]n(Cc2ccccc2)c(=O)c2ccccc12 | 0% | u | 17 | 4% | 8.9µM* | -16%
Cc1ccccc1CNC(=O)C1=Cc2ccccc2OC1 | -2% | u | x | -19% | u | -7%
CCOC(CNCc1cc(C)c2[nH]c3ccccc3c2c1C)OCC | x | 16µM* | -96* | u | 12µM* | -77%
CN1CCN(c2nc(-c3ccc(C(C)(C)C)cc3)nc3ccccc23)CC1 | x | u | -16 | u | 21µM* | -82%
Cc1ccc(-c2cc(C(=O)NCCCN3CCOCC3)c3ccc(Cl)c(C)c3n2)cc1 | 3% | u | -64* | -1% | u | 5%
COc1cccc2cc(-c3nnc(Nc4ccccc4C)s3)c(=O)oc12 | 3% | u | x | -5% | 8.2µM* | 3%
CCOC(=O)C1=CCN(S(=O)(=O)c2ccc(C)cc2)[C@H]1c1ccccc1Cl | x | u | 2 | u | u | -3%
CCN(CC)S(=O)(=O)c1ccc(N2CCCC2)c(NC(=O)c2ccc(OC)cc2OC)c1 | 3% | 18µM* | u | -22% | 16µM* | -20%
COC(=O)Cc1c(C)c2ccc(OCC(=O)N3CCCC(C)C3)c(C)c2oc1=O (configuration not stated) | 2% | 26µM* | -4 | -17% | u | -34%
O=C(Nc1ccc(N2CCCCC2)c(Cl)c1)c1ccc2c(c1)OCCO2 | 5% | u | 6 | -8% | 21µM* | -17%
Cc1cc(C)c(C(=O)NCc2nc(-c3cccc(NC(=O)C4CCCN(C)C4)c3)oc2C)[nH]1 (configuration not stated) | x | -2%[9.04 µM] | x | x | u | x
COc1cc(/C=C(\CCC(=O)O)c2nc3ccccc3s2)ccc1OCC(=O)Nc1c(Cl)cccc1Cl | 28µM* | 16µM* | 0 | 2% | u | -7%
CCOCc1c(C(=O)OCC(=O)Nc2ccc(C)c(S(=O)(=O)N(C)C)c2)oc2ccccc12 | 1% | u | 3 | -4% | 21µM* | 10%
CO[C@@H]1COC(=O)[C@H](C)NC(=O)[C@@H](C)COC(=O)CCC[C@H]1C | 6%[21 µM] | x | x | x | x | x
O=C(CCNS(=O)(=O)c1cccc2nonc12)N1CCN(c2cccc(Cl)c2)CC1 | -2% | u | -12 | 1% | 12µM* | -32%
SMILES | TDP1 block | TDP1 cell CPT | IL-1B inflam inh | TGFb inhibitor | DT40 TDP1 no CPT | HepG2 viability
CCCCN1C[C@H](Cc2ccccc2)[C@@H](CC(=O)NCc2ccc(OC)cc2)C1=O | x | 18µM* | 13 | u | 22µM*! | -16%
O=C(C1CCCCC1)N1C[C@@H](O)[C@H](n2cc(-c3ccc(F)cc3)nn2)C[C@@H]1c1ccc(Cl)cc1 | x | u | -12 | u | u | -22%
CSc1nc(=S)n(-c2ccc([N+](=O)[O-])cc2)c(C)c1C(C)=O | 2% | 26% | -8 | -3% | -10% | -4%
COc1ccccc1CNC(=O)C1CCCN(S(=O)(=O)c2ccc3c(c2)C(C)(C)C(=O)N3C)C1 (configuration not stated) | x | u | 4 | 3% | 15µM* | 1%
COc1ccc2c(c1)O[C@H](c1ccc3c(c1)OCO3)[C@@H](O)C2=O | 3% | 21µM* | -6 | -3% | u | -6%
COCc1c(Br)c(C)nc2sc3c(=O)n(-c4cccc(Br)c4)nnc3c12 | -2% | -2% | x | -8% | 0% | -14%
N#Cc1ccc(N2CCOCC2)nc1 | 6% | 1% | 0 | -6% | 8% | 3%
Cc1ccc(NC(=O)c2ccc(S(=O)(=O)N3CC(C)CC(C)C3)cc2)cc1S(=O)(=O)N1CCOCC1 (configuration not stated) | x | 16µM* | -22 | u | 7.3µM* | 2%
COc1cccc(OC)c1C(=O)Nc1ccnn1C | x | 30% | 8 | -5% | 4% | 24%
N#C/C(=N\Nc1cccc(C(F)(F)F)c1)C(=O)c1ccsc1 | 9% | 5.2µM* | u | 10µM* | 5.8µM* | -81%
CC(=O)Oc1ccc2ccccc2c1C(NC(=O)C(C)C)c1cccc([N+](=O)[O-])c1 (configuration not stated) | 8% | u | -74* | u | u | -23%
COc1ccc(N2CCN(C(=O)c3c(C)oc4ncn(CC(C)C)c(=O)c34)CC2)cc1 | 0% | u | x | -2% | u | -3%
Cc1ccc(CNC(=O)c2nn(-c3ccc(Cl)cc3)nc2CO)cc1 | 7% | 4% | x | u | -27% | -25%
